Only some compounds are listed: those with a hit (about 5.7% of all), similar ones and a draw of the others.
ClpP mod = qHTS Assay for Activators of ClpP; ATP-dependent Clp protease proteolytic subunit (Bacillus subtilis (strain 168)), P80244; AID 651965, 2013; 1.9% of 340,000 active; purified B. subtilis ClpP, FRET peptide cleavage, 20 min; Potency, µM (top dose mostly 57.5 µM), inactives show at the highest dose activity change, negative = active; active means well fitted falling curve with a large enough effect; inconclusive means small, poorly fitted or top-dose-only effect; inactive means no such curve, though single readings can be large or run the other way; further: potency means the concentration at half of the fitted maximal effect; the source files actives as falling curves though it sought activators and does not explain the sign; nearly all actives have a fitted effect of over 65% in size
Target sequence (P80244 whole entry, looked up): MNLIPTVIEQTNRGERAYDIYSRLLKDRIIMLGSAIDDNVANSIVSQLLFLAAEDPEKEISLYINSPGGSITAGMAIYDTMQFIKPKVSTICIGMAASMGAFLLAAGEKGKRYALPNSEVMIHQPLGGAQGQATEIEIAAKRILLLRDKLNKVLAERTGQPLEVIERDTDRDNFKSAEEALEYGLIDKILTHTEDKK
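Purified B. subtilis ClpP, 10 microg/mL final in Tris/HCl pH8 with KCl, BSA, glycerol and Tween-20, cleaved an Abz/nitrotyrosine-quenched decapeptide. Fluorescence (ex 320, em 430) was read at 0 and 20 min at room temperature. Delta was normalized to 5.8 microM ADEP and DMSO/no-enzyme controls.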
GLP-1R inv ag = inverse agonists of human GLP-1 receptor. P43220. HEK293 GLP-1R CRE-luciferase, luminescence, 24 h; GLP-1R form is constitutively active. Potency, µM (top dose mostly 38.3 µM), inactives show at the highest dose activity change, negative = inhibition, most hits filed as inhibitors. 1.6% of 410,000 active. AID 624417; further: potency means the concentration at half of the fitted maximal effect; on the % scale 0 is the no-effect control and ±100 the full control effect; nearly all actives have a fitted effect of over 55% in size
Target sequence (P43220 whole entry, looked up): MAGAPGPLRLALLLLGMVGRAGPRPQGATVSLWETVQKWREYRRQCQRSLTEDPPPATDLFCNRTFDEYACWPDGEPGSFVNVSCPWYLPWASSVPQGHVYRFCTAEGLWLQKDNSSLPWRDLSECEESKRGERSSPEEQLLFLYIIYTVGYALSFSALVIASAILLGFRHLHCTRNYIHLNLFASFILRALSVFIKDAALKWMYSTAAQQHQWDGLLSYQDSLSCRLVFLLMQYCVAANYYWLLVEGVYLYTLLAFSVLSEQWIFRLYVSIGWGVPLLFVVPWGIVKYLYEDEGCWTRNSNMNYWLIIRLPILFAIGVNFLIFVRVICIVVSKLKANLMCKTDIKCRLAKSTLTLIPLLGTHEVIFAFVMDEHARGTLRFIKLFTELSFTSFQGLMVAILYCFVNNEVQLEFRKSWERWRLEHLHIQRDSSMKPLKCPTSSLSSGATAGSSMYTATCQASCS
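Constitutively active GLP-1R drives a cAMP-responsive luciferase in stably transfected HEK293 cells; test compounds are added after overnight (12 h) attachment and left 24 hr, and signal loss in luminescence marks inhibition.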
GLP1R cytotox = cytotoxic in the GLP-1 receptor inverse agonist counter-screen | Potency, µM (top dose mostly 38.3 µM), for inactives: at the top dose activity change, negative = inhibition, actives largely listed as inhibitors | 0.13% of 410,000 active | HEK293 cAMP-luciferase reporter cells, luminescence, 24 h;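 further: loss of luciferase light is scored as toxicity; potency means the concentration at half of the fitted maximal effect; on the % scale 0 is the no-effect control and ±100 the full control effect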
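1536-well qHTS counterscreen of the MLSMR; 200 cells/uL, 12 h pre-incubation, 23 nL cpd, 24 h at 37 deg C 5% CO2, luciferase detection reagent, 12 min RT, luminescence. Inhibition = undesired.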
D3 antag = blocks the human D3 dopamine receptor; max response, negative = inhibition, %; 2.5% of 360,000 active; D3R cells, DiscoveRx beta-arrestin luminescence, antagonist mode; stronger effect = lower value; P35462; AID 652054; in the data active means max response below about -50%; inconclusive means no clear call, values can overlap the other calls; further: on the % scale 0 is the no-effect control and ±100 the full control effect
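Cells expressing the human receptor were seeded at 1500 cells/well, incubated overnight at 37 degrees C in 5% CO2, then exposed to library compounds with dopamine controls for 90 minutes at 37 degrees C before luminescent detection.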
D3 ag = activates the human D3 dopamine receptor. D3R DiscoveRx beta-arrestin cells, luminescence, 90 min. P35462. 0.58% of 410,000 active. AID 652048. max activation, %; in the data active means max activation above about 30%; further: 0% is about no effect
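Agonist mode: compounds and dopamine controls were applied to plated cells for 90 min at 37 degrees C after an overnight attachment at 1500 cells/well. Luminescent read-out followed 30 - 60 minutes at room temperature with DiscoveRx detection reagent.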
GLP-1R agonist = GLP-1 receptor (human) agonism; 0.007% of 380,000 active; AID 624172; HEK293 GLP-1R CRE-luciferase, luminescence, 4-6 h; cells express a hypersensitive GLP-1R form; Potency, µM (top dose mostly 45.6 µM), for inactives: at the top dose activation, usual class: activators; further: potency means the concentration at half of the fitted maximal effect; % of control where 0% means no effect
Active calls of the source: *. Unless noted, the call rests on the fitted dose curve; in most records, active means well fitted curve in the direction sought with a large enough effect; inconclusive means small, poorly fitted or top-dose-only effect, or another doubt; inactive means no such curve, though single readings can be large; an effect the other way counts as inactive or inconclusive.

`CCC(CC)C(=O)OCc1cc(=O)n2nc(C3CC3)sc2n1` gave ClpP mod -5%, GLP-1R inv ag 28%, GLP1R cytotox -10% and D3 ag 45*.
For CCc1ccc(S(=O)(=O)c2nnn(-c3ccc(F)cc3)c2N)cc1 the results were ClpP mod 1%, GLP-1R inv ag -15%, GLP1R cytotox -21% and D3 ag -21.
Screening CCOc1cc(-c2nc(-c3ccc(-c4ccc(OC)cc4)nc3OC)no2)cc(OCC)c1OCC returned ClpP mod 62%, GLP-1R inv ag 17%, GLP1R cytotox -7% and D3 ag 10.
Screening O=C1CCC(/C=C/c2ccccc2)=NN1Cc1ccc(Cl)c(Cl)c1 returned ClpP mod -6%, GLP-1R inv ag 0%, GLP1R cytotox 10%, D3 antag -3, D3 ag 9 and GLP-1R agonist 7%.
CSC(=NNC(=O)c1ccc(O)cc1)SC was read as ClpP mod 28µM*, GLP-1R inv ag 16%, GLP1R cytotox -2%, D3 antag -9, D3 ag -8 and GLP-1R agonist 0%.
Screening CCN(CC)S(=O)(=O)c1ccc(C)c(NC(=O)COc2ccc3c(C)cc(=O)oc3c2)c1 returned ClpP mod 25µM*, GLP-1R inv ag -11%, GLP1R cytotox -3%, D3 antag 26, D3 ag 10 and GLP-1R agonist 2%.
Screening CC1=C(C(=O)OCc2ccccc2)C(c2cccs2)N2C(=O)CCSC2=N1 (stereo not drawn) returned GLP-1R inv ag 11µM*, GLP1R cytotox -5%, D3 antag 1, D3 ag 1 and GLP-1R agonist 17%.
Brc1ccc(-c2nc3ccccc3s2)s1 was read as ClpP mod 28µM*, GLP-1R inv ag 18%, GLP1R cytotox 0%, D3 antag -2, D3 ag -14 and GLP-1R agonist 9%.
For CN(C)[C@@H]1CCC[C@H]1OC(=O)C(c1ccccc1)c1ccccc1 the results were ClpP mod 1%, GLP-1R inv ag -23%, GLP1R cytotox -1%, D3 antag -53*, D3 ag -10 and GLP-1R agonist -1%.
`CC1(C)OC[C@@H]2O[C@@]3(C(=O)O)OC(C)(C)O[C@H]3[C@@H]2O1` gave D3 ag 4.
Screening CC[C@]12C(=O)N(C)C[C@H]([C@@H]3C(=O)N(C)C(=O)[C@@H]31)N2C(=O)c1ccccc1 returned ClpP mod -3%, GLP-1R inv ag 14%, GLP1R cytotox 19%, D3 antag -17, D3 ag 2 and GLP-1R agonist 6%.
For O=C1CCCC2=C1C1(CCCC1)N=C(Nc1nc3ccccc3s1)N2 the results were ClpP mod 28µM*, GLP-1R inv ag 0%, GLP1R cytotox -8%, D3 antag -14, D3 ag 5 and GLP-1R agonist -8%.
Screening COc1ccc(C(=O)NCC(c2ccc(N(C)C)cc2)N2CCCC2)cc1 (stereo not drawn) returned ClpP mod 2%, GLP-1R inv ag -4%, GLP1R cytotox -2%, D3 ag -18 and GLP-1R agonist -1%.
Screening O=C(Nc1ccccc1Sc1ccccc1)c1ccccc1 returned ClpP mod -2%, GLP-1R inv ag 11µM*, GLP1R cytotox 22%, D3 antag -21, D3 ag -3 and GLP-1R agonist 5%.
COc1ccc(CN2CCN(C(=O)c3cccs3)CC2)c(OC)c1OC was read as ClpP mod -9%, GLP-1R inv ag -2%, GLP1R cytotox 19%, D3 antag -86*, D3 ag -13 and GLP-1R agonist 6%.
CC(C(=O)Nc1ccc(F)c(F)c1F)N(C)CCOc1ccccc1 (stereo not drawn) was read as ClpP mod -2%, GLP-1R inv ag inconclusive, GLP1R cytotox -14%, D3 antag inconclusive, D3 ag -17 and GLP-1R agonist -5%.
For O=C(CSCc1cnn(-c2ccccc2)c1-n1cccc1)Nc1ccc(F)cc1F the results were ClpP mod -1%, GLP-1R inv ag inconclusive, GLP1R cytotox -12% and D3 ag -20.
Screening CCOC(=O)Cn1c(S(=O)(=O)Cc2ccc(F)cc2)nc(-c2ccccc2)c1-c1ccccc1 returned ClpP mod -6%, GLP-1R inv ag -35%, GLP1R cytotox -4%, D3 antag 20, D3 ag -4 and GLP-1R agonist 0%.
Screening CC(OC(=O)c1ccc2ccccc2c1)C(=O)N(C)Cc1ccccc1 (stereo not drawn) returned ClpP mod -25%, GLP-1R inv ag inconclusive, GLP1R cytotox -9%, D3 antag 13, D3 ag -2 and GLP-1R agonist -8%.
O=C(c1cc(-c2ccc(Br)cc2)nc2ccccc12)N1CCN(c2ccccc2O)CC1 was read as GLP-1R inv ag 2.5µM*, GLP1R cytotox inconclusive, D3 antag 0, D3 ag 11 and GLP-1R agonist 7%.
CC(C)COc1cccc(C(=O)Nc2ccc(CN3CCOCC3)cc2)c1 was read as ClpP mod -3%, GLP-1R inv ag 8.9µM*, GLP1R cytotox -24%, D3 antag -26, D3 ag -9 and GLP-1R agonist 7%.
Screening CCCCNc1c(-c2ccc(-c3cccc(Cl)c3)cc2)nc2ccccn12 returned ClpP mod inconclusive, GLP-1R inv ag inconclusive, GLP1R cytotox 30%, D3 antag 83, D3 ag 63* and GLP-1R agonist 6%.
For COc1ccc(S(=O)(=O)N2CCN(c3ccccc3OC)CC2)cc1-c1noc(C)n1 the results were ClpP mod 2%, GLP-1R inv ag 3%, GLP1R cytotox -3% and D3 ag -26.
OC(CN1CCN(c2ccccc2Cl)CC1)c1ccccc1 (stereo not drawn) was read as GLP-1R inv ag inconclusive, GLP1R cytotox inconclusive, D3 antag -84*, D3 ag -2 and GLP-1R agonist 14%.
O=C(Oc1oc(-c2ccco2)nc1C=Nc1ccccc1)c1ccoc1 was read as ClpP mod -1%, GLP-1R inv ag -3%, GLP1R cytotox -8%, D3 antag inconclusive, D3 ag 1 and GLP-1R agonist -4%.
`Cc1ccc(S(=O)(=O)c2c(N)n(/N=C/c3ccco3)c3nc4ccccc4nc23)cc1` gave ClpP mod 8.9µM*, GLP-1R inv ag 19%, GLP1R cytotox 3%, D3 antag -10, D3 ag -2 and GLP-1R agonist 2%.
Screening COc1cc2c(C)nc3c(cnn3-c3ccccc3)c2cc1OC returned ClpP mod 4%, GLP-1R inv ag 28%, GLP1R cytotox 5%, D3 antag -20, D3 ag -6 and GLP-1R agonist 4%.
`Cc1ccc2c(CC(=O)Nc3c(C(=O)c4ccc(F)cc4)oc4ccccc34)coc2c1C` gave ClpP mod -5%, GLP-1R inv ag 7%, GLP1R cytotox 16% and D3 ag -2.
